# Measurements taken from the supplement of paper PMC4022240.
# ± gives the standard deviation.
# T1: HaloTag-ATRX ADD domain (163-292)
# T1 chain: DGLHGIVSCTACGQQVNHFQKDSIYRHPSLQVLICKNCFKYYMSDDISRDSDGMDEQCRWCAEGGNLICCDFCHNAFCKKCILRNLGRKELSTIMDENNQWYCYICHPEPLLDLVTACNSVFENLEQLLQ
# Tests used:
# Experiment in all cases: peptide microarray binding signal (635 nm), min-max normalized on array (fraction of array maximum); higher = stronger binding
# Settings in all cases: peptide region: Unmod H4 variant
# [1] = molecular target: T1, HaloTag-ATRX ADD domain (163-292)
# How it was run: (§1)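 Two probe formats were used for 1 h at 4°C: biotin-labelled HaloTag reader fusions (10 nM to 1 μM) with streptavidin-Alexa Fluor 647, and rabbit histone antibodies (1:10,000 to 1:2,000) with anti-rabbit Alexa 647. Both were applied to nitrocellulose arrays of histone 13-mer peptide–cellulose conjugates printed in triplicate with a Cy3 tracer and blocked overnight at 4°C. Signal was read at 635 nm and misprints at 532 nm on an Axon GenePix 4000B. Binding signal is expressed as the triplicate-spot mean intensity, min-max scaled for each library.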
# [2] = molecular target: HaloTag-ING2 PHD (mouse Ing2 200-280)
# How it was run: as §1
# [3] = molecular target: anti-H3K4me3 antibody ab8580
# How it was run: as §1
# [4] = molecular target: anti-H3K9me3 antibody ab8898
# How it was run: as §1
# [5] = binder concentration: 1:2,000 dilution
# [6] = binder concentration: 1:10,000 dilution
Binder,peptide microarray binding signal ([1]; binder concentration: 50 nM),peptide microarray binding signal ([1]; binder concentration: 500 nM),peptide microarray binding signal ([2]; binder concentration: 10 nM),peptide microarray binding signal ([2]; binder concentration: 100 nM),"peptide microarray binding signal [3, 5]","peptide microarray binding signal [3, 6]","peptide microarray binding signal [4, 5]","peptide microarray binding signal [4, 6]"
YEETRGVLKVFLE [Unmod H4 variant Y E E T R G V L K V F L E],0.00188 ± 2.3e-05,0.00157,0.00197 ± 3e-05,0.001913 ± 1.9e-05,0.00123 ± 0.00021,0.000742,0.000287 ± 2.9e-06,0.000807 ± 2.5e-05
GVLKVFLENVIRD [Unmod H4 variant G V L K V F L E N V I R D],0.00223 ± 6.3e-05,0.00281 ± 0.00014,0.00388 ± 0.00015,0.00269 ± 6.7e-05,0.00174 ± 0.00026,0.00097 ± 2e-05,0.00125 ± 0.00016,0.00098
FLENVIRDAVTYT [Unmod H4 variant F L E N V I R D A V T Y T],0.0144 ± 0.0008,0.0404 ± 0.01,0.00901 ± 0.0012,0.0294 ± 0.011,0.00381 ± 0.00074,0.00519 ± 0.00068,0.00331 ± 0.00056,0.0034 ± 0.00025
IRDAVTYTEHAKR [Unmod H4 variant I R D A V T Y T E H A K R],0.0385 ± 0.0035,0.0711 ± 0.01,0.0251 ± 0.0019,0.0444 ± 0.0047,0.00429 ± 0.00052,0.00913 ± 0.0018,0.00497 ± 9e-05,0.00577 ± 8e-05
TYTEHAKRKTVTA [Unmod H4 variant T Y T E H A K R K T V T A],0.0167 ± 0.0088,0.0332 ± 0.0014,0.00901 ± 0.00035,0.0293 ± 0.0034,0.00155 ± 0.00011,0.0024 ± 0.00014,0.00104 ± 3.8e-05,0.00202 ± 8.6e-05
AKRKTVTAMDVVY [Unmod H4 variant A K R K T V T A M D V V Y],0.00693 ± 0.00037,0.0206 ± 0.0015,0.00609 ± 0.00018,0.0129 ± 0.0003,0.00104 ± 3.5e-05,0.001484 ± 1.4e-05,0.000604 ± 2e-05,0.00104 ± 1.1e-05
